Experimental data published in PubChem BioAssay (Tox21).
Results filed as inconclusive are left out. Active and inactive are the calls of the source. Calls come from the whole dose curve; as a rule, active = well fitted curve in the direction sought with a large enough effect in the repeat runs; inconclusive = weak or mixed curves; inactive = no such curve, though single readings can be large; an effect the other way counts as inactive or inconclusive.

Assays:
[1] = qHTS RealTime-Glo MT Cell Viability Assay in HepG2 cells - 8 hour (AID 1224873); note: nearly all actives have a fitted effect of over 55% in size
Method in brief: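 HepG2 cells mixed with RealTime-Glo MT reagents (NanoLuc plus cell-permeant prosubstrate) were seeded at 600 cells/well, incubated 5 h at 37 C/5% CO2, then pinned with compounds in DMSO; nonlytic luminescence tracked viability during 40 h treatment.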

[2] = qHTS RealTime-Glo MT Cell Viability Assay in HEK293 cells - 40 hour (AID 1224874); conditions: RealTime-Glo luminescence; max response: hits give low values; note: nearly all actives have a fitted effect of over 50% in size
Method in brief: (§1)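 Real-time viability in HEK293: signal arises when living cells convert a prosubstrate for NanoLuc in the medium, so luminescence tracks viable cell number. Compound (23 nL, DMSO) added 5 h post-seeding; kinetic reads at 0–40 h, 37 C.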

[3] = A CellTox Green Cytotoxicity Assay to monitor cytotoxicity in HEK293 cells - 24 hour (AID 1224875); note: series mostly up to about 77 µM; nearly all actives have a fitted effect of over 45% in size
Method in brief: (§2)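 Cells (HEK293, 600/well) and dye reagent are dispensed together. After 5 h at 37 C, 23 nL compound is pinned in. Plates stay at 37 C for 40 h with fluorescence read at 0h, 8h, 16h, 24h, 32h and 40h.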

[4] = A CellTox Green Cytotoxicity Assay to monitor cytotoxicity in HepG2 cells - 16 hour (AID 1224876); note: nearly all actives have a fitted effect of over 45% in size
Method in brief: (§3)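 Cells and non-lytic dye reagent are dispensed together (600 HepG2 cells/well) and incubated 5 h before DMSO compound transfer. Kinetic fluorescence is then recorded in the same wells during 40 h at 37 C.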

[5] = qHTS RealTime-Glo MT Cell Viability Assay in HepG2 cells - 32 hour (AID 1224877); note: nearly all actives have a fitted effect of over 55% in size
Method in brief: (§4)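 Cells + NanoLuc/prosubstrate dispensed (600 cells/well) → 5 h at 37 C/5% CO2 → compounds in DMSO transferred → 40 h incubation at 37 C, luminescence read at 0, 8, 16, 24, 32, 40 h.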

[6] = A CellTox Green Cytotoxicity Assay to monitor cytotoxicity in HepG2 cells - 24 hour (AID 1224878); note: nearly all actives have a fitted effect of over 45% in size
Method in brief: as §3

[7] = A CellTox Green Cytotoxicity Assay to monitor cytotoxicity in HepG2 cells - 40 hour (AID 1224879); note: nearly all actives have a fitted effect of over 40% in size
Method in brief: as §3

[8] = qHTS RealTime-Glo MT Cell Viability Assay in HEK293 cells - 0 hour (AID 1224880); note: top concentration of the series differs between compounds; nearly all actives have a fitted effect of over 45% in size
Method in brief: as §1

[9] = A CellTox Green Cytotoxicity Assay to monitor cytotoxicity in HEK293 cells - 32 hour (AID 1224881); note: nearly all actives have a fitted effect of over 40% in size
Method in brief: as §2

[10] = A CellTox Green Cytotoxicity Assay to monitor cytotoxicity in HepG2 cells - 0 hour (AID 1224882); note: nearly all actives have a fitted effect of over 35% in size
Method in brief: as §3

[11] = A CellTox Green Cytotoxicity Assay to monitor cytotoxicity in HepG2 cells - 32 hour (AID 1224883); note: nearly all actives have a fitted effect of over 50% in size
Method in brief: as §3

[12] = A CellTox Green Cytotoxicity Assay to monitor cytotoxicity in HEK293 cells - 8 hour (AID 1224884); note: nearly all actives have a fitted effect of over 35% in size
Method in brief: as §2

[13] = qHTS RealTime-Glo MT Cell Viability Assay in HepG2 cells - 16 hour (AID 1224885); note: nearly all actives have a fitted effect of over 50% in size
Method in brief: as §4

[14] = qHTS RealTime-Glo MT Cell Viability Assay in HEK293 cells - 24 hour (AID 1224886); note: top concentration of the series differs between compounds; nearly all actives have a fitted effect of over 50% in size
Method in brief: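 Tox21 10K qHTS, HEK293, 600 cells/well, RealTime-Glo reagent co-dispensed with cells; 5 h preincubation, compound by pintool, 37 C, luminescence at 0–40 h.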

[15] = qHTS RealTime-Glo MT Cell Viability Assay in HEK293 cells - 8 hour (AID 1224887)
Method in brief: as §1

[16] = qHTS RealTime-Glo MT Cell Viability Assay in HepG2 cells - 0 hour (AID 1224889); note: nearly all actives have a fitted effect of over 50% in size
Method in brief: as §4

[17] = A CellTox Green Cytotoxicity Assay to monitor cytotoxicity in HepG2 cells - 8 hour (AID 1224890); note: nearly all actives have a fitted effect of over 45% in size
Method in brief: as §3

[18] = qHTS assay to identify small molecule antagonists of the estrogen receptor alpha (ER-alpha) signaling pathway using the BG1 cell line in the presence of 0.1 nM 17-beta-estradiol - cell viability counter screen (AID 1259241); note: nearly all actives have a fitted effect of over 40% in size
Method in brief: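 Estradiol-stimulated (0.1 nM) VM7Luc4E2 cells exposed to compounds 22 hr; viability measured by fluorescence of cleaved CellTiter-Fluor substrate after 30 min.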

[19] = qHTS assay to identify small molecule antagonists of the androgen receptor (AR) signaling pathway using the MDA cell line in the presence of 0.5 nM R1881 - cell viability counter screen (AID 1259242); note: nearly all actives have a fitted effect of over 45% in size
Method in brief: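 Steps: plate MDA-kb2 cells, rest 5 hr at 37C without CO2; pin in compounds in DMSO; add R1881 to 0.5 nM final; incubate 16 hr; add CellTiter-Fluor, 30 min; read fluorescence.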

[20] = A CellTox Green Cytotoxicity Assay to monitor cytotoxicity in HEK293 cells - 16 hour (AID 1224888); note: nearly all actives have a fitted effect of over 35% in size
Method in brief: as §2
% is set by controls: 0 for no effect and ±100 for the full control effect.

C=CC(=C)CC/C=C(\C)CCC=C(C)C
inactive: viability change, negative = cytotoxic [1] 1.83% [at 15.8 µM] | max response [2] -13.5% | activity change [3] 0.574% [at 15.8 µM, hits give high values] | cytotoxicity increase [4] 1.01% [at 15.8 µM] | activity change, negative = cytotoxic [5] -2.56% [at 15.8 µM] | cytotoxicity [6] -0.282% [at 15.8 µM] | cytotoxicity increase [7] -0.316% [at 15.8 µM] | activity change, negative = cytotoxicity [8] -0.65% [at 15.8 µM] | cytotoxicity increase [9] 1.9% [at 15.8 µM] | cytotoxicity [10] -7.07% [at 15.8 µM] | cytotoxicity increase [11] 2.06% [at 15.8 µM] | cytotoxicity increase [12] 0.0594% [at 15.8 µM] | activity change, negative = cytotoxic [13] 1.17% [at 15.8 µM] | activity change, negative = cytotoxicity [14] -7.54% [at 15.8 µM] | activity change, negative = cytotoxicity [15] -9.22% [at 15.8 µM] | activity change, negative = cytotoxicity [16] 8.34% [at 15.8 µM] | cytotoxicity increase [17] 2.8% [at 15.8 µM] | activity change, negative = cytotoxicity [18] 2.52% [at 19 µM] | viability change, negative = cytotoxic [19] 2.29% [at 19 µM]

Clc1cccnc1
inactive: Potency [1] | max response [2] 0.202% | Potency [3] | Potency [4] | Potency [5] | Potency [6] | Potency [7] | Potency [8] | Potency [9] | Potency [10] | Potency [11] | Potency [12] | Potency [13] | Potency [14] | Potency [15] | Potency [20] | Potency [16] | Potency [17] | Potency [18] | Potency [19]

O=S(=O)(O)c1cc(S(=O)(=O)O)c2ccc3c(S(=O)(=O)O)cc(S(=O)(=O)O)c4ccc1c2c43
inactive: viability change, negative = cytotoxic [1] 0.921% [at 15.8 µM] | max response [2] 2.05% | activity change [3] -0.396% [at 15.8 µM, hits give high values] | cytotoxicity increase [4] -4.69% [at 15.8 µM] | activity change, negative = cytotoxic [5] 5.28% [at 15.8 µM] | cytotoxicity [6] -8.46% [at 15.8 µM] | cytotoxicity increase [7] -11.4% [at 15.8 µM] | activity change, negative = cytotoxicity [8] 3.1% [at 15.8 µM] | cytotoxicity increase [9] -1.7% [at 15.8 µM] | cytotoxicity [10] -2.2% [at 15.8 µM] | cytotoxicity increase [11] -9.89% [at 15.8 µM] | cytotoxicity increase [12] -7.26% [at 15.8 µM] | activity change, negative = cytotoxic [13] 2.01% [at 15.8 µM] | activity change, negative = cytotoxicity [14] 1.56% [at 15.8 µM] | activity change, negative = cytotoxicity [15] -2.93% [at 15.8 µM] | activity change [20] -3.56% [at 15.8 µM, hits give high values] | activity change, negative = cytotoxicity [16] 4.18% [at 15.8 µM] | cytotoxicity increase [17] 7.21% [at 15.8 µM] | activity change, negative = cytotoxicity [18] -2.07% [at 19 µM] | viability change, negative = cytotoxic [19] -1.34% [at 19 µM]

CC(C)c1ccccc1N
inactive: Potency [1] | max response [2] 0.54% | Potency [3] | Potency [4] | Potency [5] | Potency [6] | Potency [7] | Potency [8] | Potency [9] | Potency [10] | Potency [11] | Potency [12] | Potency [13] | Potency [14] | Potency [15] | Potency [20] | Potency [16] | Potency [18] | Potency [19]

C[Si](C)O[Si](C)C
inactive: Potency [1] | max response [2] -8.35% | Potency [3] | Potency [4] | Potency [5] | Potency [6] | Potency [7] | Potency [8] | Potency [9] | Potency [10] | Potency [11] | Potency [12] | Potency [13] | Potency [14] | Potency [15] | Potency [20] | Potency [16] | Potency [17] | Potency [18] | Potency [19]

CC(C)=CC1CC(C)CCO1 (centres undefined)
inactive: Potency [1] | max response [2] 2.02% | Potency [3] | Potency [4] | Potency [5] | Potency [6] | Potency [7] | Potency [8] | Potency [9] | Potency [10] | Potency [11] | Potency [12] | Potency [13] | Potency [14] | Potency [15] | Potency [20] | Potency [16] | Potency [17] | Potency [18] | Potency [19]

CCCCCCCCCCCC(=O)N(CC)CC
inactive: Potency [1] | max response [2] -24.4% | Potency [3] | Potency [4] | Potency [5] | Potency [6] | Potency [7] | Potency [8] | Potency [9] | Potency [10] | Potency [11] | Potency [12] | Potency [13] | Potency [14] | Potency [15] | Potency [20] | Potency [16] | Potency [17] | Potency [18] | Potency [19]

Cc1cccc(N(C)C)c1
inactive: Potency [1] | max response [2] 7.91% | Potency [3] | Potency [4] | Potency [5] | Potency [6] | Potency [7] | Potency [8] | Potency [9] | Potency [10] | Potency [11] | Potency [12] | Potency [13] | Potency [14] | Potency [15] | Potency [20] | Potency [16] | Potency [18] | Potency [19]

COc1ccc(C#N)cc1
inactive: Potency [1] | max response [2] -13.1% | Potency [3] | Potency [4] | Potency [5] | Potency [6] | Potency [7] | Potency [8] | Potency [9] | Potency [10] | Potency [11] | Potency [12] | Potency [13] | Potency [14] | Potency [15] | Potency [20] | Potency [16] | Potency [18] | Potency [19]

CCOC(=O)COc1ccc(C)cc1
inactive: Potency [1] | max response [2] 0.285% | Potency [3] | Potency [4] | Potency [5] | Potency [6] | Potency [7] | Potency [8] | Potency [9] | Potency [10] | Potency [11] | Potency [12] | Potency [13] | Potency [14] | Potency [15] | Potency [20] | Potency [16] | Potency [18] | Potency [19]

COC(=O)CC#N
inactive: Potency [1] | max response [2] 9.57% | Potency [3] | Potency [4] | Potency [5] | Potency [6] | Potency [7] | Potency [8] | Potency [9] | Potency [10] | Potency [11] | Potency [12] | Potency [13] | Potency [14] | Potency [15] | Potency [20] | Potency [16] | Potency [17] | Potency [18] | Potency [19]

CCC(C)C(=O)OC (centres undefined)
inactive: Potency [1] | max response [2] 4.5% | Potency [3] | Potency [4] | Potency [5] | Potency [6] | Potency [7] | Potency [8] | Potency [9] | Potency [10] | Potency [11] | Potency [12] | Potency [13] | Potency [14] | Potency [15] | Potency [20] | Potency [17] | Potency [18] | Potency [19]
